{"source": "PubChem BioAssay (Tox21)", "note": "Activity calls are given as the source filed them. Calls come from the whole dose curve; as a rule, active = well fitted curve in the direction sought with a large enough effect in the repeat runs; inconclusive = weak or mixed curves; inactive = flat fitted curve, though single readings scatter. % is set by controls: 0 for no effect and ±100 for the full control effect."}
{"test": "qHTS assay to test for compound auto fluorescence at 460 nm (blue) in HEK293 cell free culture (AID 720681)", "conditions": "cell-free medium, autofluorescence 405/460 nm (blue); series mostly up to 91.3 µM; fluorescence, % of fluorescent control: at the top concentration", "source_text": "U.S. Tox21 Program National Center for Advancing Translational Sciences [NCATS] NIH Chemical Genomics Center [NCGC] U.S. Environmental Protection Agency [EPA] National Institutes of Environmental Health Sciences [NIEHS] National Toxicology Program [NTP] U.S. Food and Drug Administration [FDA] Tox21 Assay Overview: Compound auto fluorescence often interferes with screening of the compound library against various biological targets and signaling pathways. Some of these compounds may have fluorophoric properties. Such properties may interfere with the assay outputs resulting in false positives and/or negatives. To decrease such complications and ensure the compound activities are relevant in terms of biological response, the Tox21 10K compound library was screened for auto fluorescence. From the fluorophores used as reporter signals in our screening assays, the auto fluorescence equivalencies of compounds against three fluorophores have been evaluated: Triamterene, Fluorescein and Rose Bengal sodium for blue, green and red fluorescence, respectively. The fluorescence intensities were measured using Excitation/Emission wavelengths at 405/460nm, 485/535nm and 540/590nm for blue, green and red labels, respectively. This assay includes the blue fluorescence data.\nTox21 Assay Protocol Summary: 5 uL of culture medium (DMEM containing 10% FBS) per well was dispensed into black wall/clear bottom 1536-well plates using a Multidrop Combi Dispenser (ThermoFisher Scientific, Waltham, MA). After 23 nL compound or DMSO vehicle was transferred into assay plate by a pintool work station (Kalypsys, San Diego, CA), fluorescence intensities in the assay plates were measured by an Envision (PerkinElmer, Shelton, CT) plate reader using three labels for measuring blue, green and red fluorescence at […] 460, 535 and 590nm respectively."}
{"smiles": "O=C(Cl)C(Cl)(Cl)Cl", "fluorescence, % of fluorescent control": "0.0561% (inactive)"}
{"smiles": "Clc1nc(Cl)nc(Nc2ccccc2Cl)n1", "fluorescence, % of fluorescent control": "0.224% (inactive)"}
{"smiles": "O=C(Cl)CCl", "fluorescence, % of fluorescent control": "-0.142% (inactive)"}
{"smiles": "O=C(Cl)c1ccccc1", "fluorescence, % of fluorescent control": "-0.0121% [at 95.7 µM] (inactive)"}
{"smiles": "CC[C@@H](CO)NC(=O)[C@@H]1C=C2c3cccc4c3c(cn4C)C[C@H]2N(C)C1", "fluorescence, % of fluorescent control": "0.451% [at 46 µM] (inactive)"}
{"smiles": "CC(Cc1ccccc1)NCCn1cnc2c1c(=O)n(C)c(=O)n2C", "note": "(stereo not given)", "fluorescence, % of fluorescent control": "-0.14% (inactive)"}
{"smiles": "CCN[C@H](C)Cc1cccc(C(F)(F)F)c1", "fluorescence, % of fluorescent control": "0.13% (inactive)"}
{"smiles": "CCOC(=O)C(SP(=S)(OC)OC)c1ccccc1", "note": "(stereo not given)", "fluorescence, % of fluorescent control": "-0.296% (inactive)"}
{"smiles": "COC1=CC(=O)O[C@@H](/C=C/c2ccccc2)C1", "fluorescence, % of fluorescent control": "-0.0483% [at 95.7 µM] (inactive)"}
{"smiles": "CC(C)NCC(O)c1ccc([N+](=O)[O-])cc1", "note": "(stereo not given)", "fluorescence, % of fluorescent control": "-0.0305% [at 46 µM] (inactive)"}
{"smiles": "COc1ccc(CN2CCNCC2)c(OC)c1OC", "fluorescence, % of fluorescent control": "-0.0368% [at 18.6 µM] (inactive)"}
{"smiles": "CC(C)(C1CCC(O)CC1)C1CCC(O)CC1", "note": "(stereo not given)", "fluorescence, % of fluorescent control": "0.0401% (inactive)"}
{"smiles": "CC(=O)OCC1=C(C(=O)O)N2C(=O)[C@@H](N)[C@H]2SC1", "fluorescence, % of fluorescent control": "-0.0418% [at 18.6 µM] (inactive)"}
{"smiles": "CCN(CCO)CCO", "fluorescence, % of fluorescent control": "-0.0011% (inactive)"}
{"smiles": "C=CC1(C)OC(=O)N(c2cc(Cl)cc(Cl)c2)C1=O", "note": "(stereo not given)", "outcome": "inactive"}
{"smiles": "CCOC(=O)NC(C)(C)Cc1ccc(Cl)cc1", "fluorescence, % of fluorescent control": "-0.159% [at 46 µM] (inactive)"}
{"smiles": "NC(=O)OCCCc1ccccc1", "fluorescence, % of fluorescent control": "-0.0173% [at 46 µM] (inactive)"}
{"smiles": "Cc1ccc2cc(C)ccc2c1", "fluorescence, % of fluorescent control": "-0.0182% (inactive)"}
{"smiles": "Cn1c(N)nc2c3cccnc3ccc21", "fluorescence, % of fluorescent control": "0.0156% (inactive)"}
{"smiles": "CCCCCCC1CCOC1=O", "note": "(stereo not given)", "fluorescence, % of fluorescent control": "-0.018% (inactive)"}
{"smiles": "CC1N=C(N)OC1c1ccccc1", "note": "(stereo not given)", "fluorescence, % of fluorescent control": "-0.0701% (inactive)"}
{"smiles": "Cc1ccc(Cl)c(O)c1", "fluorescence, % of fluorescent control": "-0.0981% [at 46 µM] (inactive)"}
{"smiles": "CCC1(c2ccccc2)C(=O)N(COC)C(=O)N(COC)C1=O", "fluorescence, % of fluorescent control": "0.0067% [at 46 µM] (inactive)"}
{"smiles": "CC[C@H](N)c1ccccc1", "fluorescence, % of fluorescent control": "-0.0053% (inactive)"}
{"smiles": "O=C(O)c1c(Cl)ccc2cc(Cl)cnc12", "fluorescence, % of fluorescent control": "0.0312% (inactive)"}
{"smiles": "CCCCCCCC(=O)Cl", "fluorescence, % of fluorescent control": "0.0288% (inactive)"}
{"smiles": "CNC(=O)O/N=C(/CSC)C(C)(C)C", "fluorescence, % of fluorescent control": "0.106% (inactive)"}
{"smiles": "CS(=O)(=O)Cl", "fluorescence, % of fluorescent control": "-0.104% [at 95.7 µM] (inactive)"}
{"smiles": "C[C@H]1CCCC(=O)CCC/C=C/c2cc(O)cc(O)c2C(=O)O1", "outcome": "inactive"}
{"smiles": "C=C(Cl)CCl", "fluorescence, % of fluorescent control": "-0.0412% (inactive)"}
{"smiles": "CN(C)CCN(C)C", "fluorescence, % of fluorescent control": "0.0906% (inactive)"}
{"smiles": "CCCC[N+](=O)[O-]", "fluorescence, % of fluorescent control": "0.0008% (inactive)"}
{"smiles": "CC(=O)CN(CC(C)=O)N=O", "fluorescence, % of fluorescent control": "3.09% (inactive)"}
{"smiles": "O=C(O)CBr", "fluorescence, % of fluorescent control": "-0.159% (inactive)"}
{"smiles": "ClCCCCCCCl", "fluorescence, % of fluorescent control": "0.142% (inactive)"}
{"smiles": "N=C(N)[Se]", "fluorescence, % of fluorescent control": "0.079% (inactive)"}
{"smiles": "Brc1c(Br)c(Br)c(Br)c(Br)c1Br", "fluorescence, % of fluorescent control": "0.241% [at 3.72 µM] (inactive)"}
{"smiles": "CC(C)C(C)(N)C#N", "note": "(stereo not given)", "fluorescence, % of fluorescent control": "-0.106% (inactive)"}
{"smiles": "CC(C)[C@]12CC(=O)[C@H](C)[C@H]1C2", "fluorescence, % of fluorescent control": "0.196% (inactive)"}
{"smiles": "CC(=NC#N)N(C)Cc1ccc(Cl)nc1", "fluorescence, % of fluorescent control": "-0.0773% (inactive)"}
